# Source: PMC11006913
# Changes are numbered by the printed parent chain.
# Legend:
# Assay in all cases: PBM; 200 nM protein, PBS
# Conditions in all cases: dsDNA, one strand shown
# SIX6 [1] = molecular target: T1, SIX6 (Homo sapiens, UniProt O95475 114-200, L167I)
# T1 sequence: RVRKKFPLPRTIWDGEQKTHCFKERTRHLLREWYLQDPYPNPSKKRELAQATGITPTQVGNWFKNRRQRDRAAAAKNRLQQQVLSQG
# SIX6 [2] = molecular target: T2, SIX6 (Homo sapiens, UniProt O95475 114-200, L143V)
# T2 sequence: T1 sequence with L30V, I54L
# SIX6 [3] = molecular target: T3, SIX6 (Homo sapiens, UniProt O95475 114-200, H141N)
# T3 sequence: T1 sequence with H28N, I54L
# SIX6 [4] = molecular target: T4, SIX6 (Homo sapiens, UniProt O95475 114-200, L167M)
# T4 sequence: T1 sequence with I54M
# SIX6 [5] = molecular target: T5, SIX6 (Homo sapiens, UniProt O95475 114-200, L143M)
# T5 sequence: T1 sequence with L30M, I54L
# SIX6 [6] = molecular target: T6, SIX6 (Homo sapiens, UniProt O95475 114-200, L143I)
# T6 sequence: T1 sequence with L30I, I54L
# HOXD13 [7] = molecular target: HOXD13 (Homo sapiens, UniProt P35453 263-343, T313R)
# HOXD13 (Homo sapiens, UniProt P35453 263-343, T313R), sequence (P35453 263-343 T313R): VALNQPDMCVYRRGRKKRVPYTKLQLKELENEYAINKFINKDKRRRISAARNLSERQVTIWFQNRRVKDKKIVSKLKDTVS
# SIX6 [8] = molecular target: T7, SIX6 (Homo sapiens, UniProt O95475 114-200, T165A)
# T7 sequence: T1 sequence with T52A, I54L
# HOXD13 [9] = molecular target: HOXD13 (Homo sapiens, UniProt P35453 263-343)
# HOXD13 (Homo sapiens, UniProt P35453 263-343), sequence (P35453 263-343): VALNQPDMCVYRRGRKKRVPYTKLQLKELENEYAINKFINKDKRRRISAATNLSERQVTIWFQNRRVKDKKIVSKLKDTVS
# SIX6 [10] = molecular target: T8, SIX6 (Homo sapiens, UniProt O95475 114-200, L167V)
# T8 sequence: T1 sequence with I54V
# SIX6 [11] = molecular target: T9, SIX6 (Homo sapiens, UniProt O95475 114-200)
# T9 sequence: T1 sequence with I54L
# HOXD13 [12] = molecular target: HOXD13 (Homo sapiens, UniProt P35453 263-343, T313A)
# HOXD13 (Homo sapiens, UniProt P35453 263-343, T313A), sequence (P35453 263-343 T313A): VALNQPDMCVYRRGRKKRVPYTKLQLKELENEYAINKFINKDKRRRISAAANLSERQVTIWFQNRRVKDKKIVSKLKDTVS
# CRX [13] = molecular target: CRX (Homo sapiens, UniProt O43186 26-111, R41L)
# CRX (Homo sapiens, UniProt O43186 26-111, R41L), sequence (O43186 26-111 R41L): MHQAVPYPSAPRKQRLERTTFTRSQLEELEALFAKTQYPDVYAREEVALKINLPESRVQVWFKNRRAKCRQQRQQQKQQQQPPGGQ
# NKX3-2 [14] = molecular target: NKX3-2 (Homo sapiens, UniProt P78367 192-278, P234S)
# NKX3-2 (Homo sapiens, UniProt P78367 192-278, P234S), sequence (P78367 192-278 P234S): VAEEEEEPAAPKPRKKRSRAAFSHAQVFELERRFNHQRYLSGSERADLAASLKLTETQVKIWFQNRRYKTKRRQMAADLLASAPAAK
# NKX3-2 [15] = molecular target: NKX3-2 (Homo sapiens, UniProt P78367 192-278)
# NKX3-2 (Homo sapiens, UniProt P78367 192-278), sequence (P78367 192-278): as the sequence (P78367 192-278 P234S) above, with S43P counted along it
# CRX [16] = molecular target: CRX (Homo sapiens, UniProt O43186 26-111)
# CRX (Homo sapiens, UniProt O43186 26-111), sequence (O43186 26-111): as the sequence (O43186 26-111 R41L) above, with L16R counted along it
# CRX [17] = molecular target: CRX (Homo sapiens, UniProt O43186 26-111, E42D)
# CRX (Homo sapiens, UniProt O43186 26-111, E42D), sequence (O43186 26-111 E42D): as the sequence (O43186 26-111 R41L) above, with L16R, E17D counted along it
# NKX2-6 = molecular target: T10, NKX2-6 (Homo sapiens, UniProt A6NCS4 118-204, R150C)
# T10 sequence: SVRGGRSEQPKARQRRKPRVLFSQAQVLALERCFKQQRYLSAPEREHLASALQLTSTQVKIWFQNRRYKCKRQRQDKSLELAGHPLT
sequence,measurement,setting,value
CCAGGTCC,binding signal,SIX6 [1],"9.09 upbm affinity estimate (log intensity, higher = more binding, comparable within an allelic series)"
same,binding signal,SIX6 [2],"8.75 upbm affinity estimate (log intensity, higher = more binding, comparable within an allelic series)"
same,binding signal,SIX6 [3],"8.99 upbm affinity estimate (log intensity, higher = more binding, comparable within an allelic series)"
same,binding signal,SIX6 [4],"8.79 upbm affinity estimate (log intensity, higher = more binding, comparable within an allelic series)"
same,binding signal,SIX6 [5],"9.02 upbm affinity estimate (log intensity, higher = more binding, comparable within an allelic series)"
same,binding signal,SIX6 [6],"8.99 upbm affinity estimate (log intensity, higher = more binding, comparable within an allelic series)"
same,binding signal,HOXD13 [7],"9.45 upbm affinity estimate (log intensity, higher = more binding, comparable within an allelic series)"
same,binding signal,SIX6 [8],"9.07 upbm affinity estimate (log intensity, higher = more binding, comparable within an allelic series)"
same,binding signal,HOXD13 [9],"9.43 upbm affinity estimate (log intensity, higher = more binding, comparable within an allelic series)"
same,binding signal,SIX6 [10],"9 upbm affinity estimate (log intensity, higher = more binding, comparable within an allelic series)"
same,binding signal,SIX6 [11],"9.04 upbm affinity estimate (log intensity, higher = more binding, comparable within an allelic series)"
same,binding signal,HOXD13 [12],"9.65 upbm affinity estimate (log intensity, higher = more binding, comparable within an allelic series)"
AATTAATC,binding signal,CRX [13],"12.5 upbm affinity estimate (log intensity, higher = more binding, comparable within an allelic series)"
ATTAATAG,binding signal,HOXD13 [7],"10.9 upbm affinity estimate (log intensity, higher = more binding, comparable within an allelic series)"
same,binding signal,HOXD13 [9],"11.8 upbm affinity estimate (log intensity, higher = more binding, comparable within an allelic series)"
same,binding signal,HOXD13 [12],"11.8 upbm affinity estimate (log intensity, higher = more binding, comparable within an allelic series)"
ACTAATTG,binding signal,NKX3-2 [14],"11.8 upbm affinity estimate (log intensity, higher = more binding, comparable within an allelic series)"
same,binding signal,NKX3-2 [15],"11.8 upbm affinity estimate (log intensity, higher = more binding, comparable within an allelic series)"
CAATTAAA,binding signal,HOXD13 [7],"10.7 upbm affinity estimate (log intensity, higher = more binding, comparable within an allelic series)"
same,binding signal,HOXD13 [9],"11.7 upbm affinity estimate (log intensity, higher = more binding, comparable within an allelic series)"
same,binding signal,HOXD13 [12],"11.7 upbm affinity estimate (log intensity, higher = more binding, comparable within an allelic series)"
GGCAATTA,binding signal,NKX3-2 [14],"11.8 upbm affinity estimate (log intensity, higher = more binding, comparable within an allelic series)"
same,binding signal,NKX3-2 [15],"11.9 upbm affinity estimate (log intensity, higher = more binding, comparable within an allelic series)"
CTAATTAC,binding signal,NKX3-2 [14],"11.6 upbm affinity estimate (log intensity, higher = more binding, comparable within an allelic series)"
same,binding signal,NKX3-2 [15],"11.7 upbm affinity estimate (log intensity, higher = more binding, comparable within an allelic series)"
CCAATTAA,binding signal,HOXD13 [7],"10.8 upbm affinity estimate (log intensity, higher = more binding, comparable within an allelic series)"
same,binding signal,HOXD13 [9],"11.9 upbm affinity estimate (log intensity, higher = more binding, comparable within an allelic series)"
same,binding signal,HOXD13 [12],"11.8 upbm affinity estimate (log intensity, higher = more binding, comparable within an allelic series)"
same,binding signal,NKX3-2 [14],"11.7 upbm affinity estimate (log intensity, higher = more binding, comparable within an allelic series)"
same,binding signal,NKX3-2 [15],"11.8 upbm affinity estimate (log intensity, higher = more binding, comparable within an allelic series)"
CAATTAAC,binding signal,HOXD13 [12],"11.6 upbm affinity estimate (log intensity, higher = more binding, comparable within an allelic series)"
CCCAGGCG,binding signal,NKX3-2 [14],"10.6 upbm affinity estimate (log intensity, higher = more binding, comparable within an allelic series)"
same,binding signal,NKX3-2 [15],"10.6 upbm affinity estimate (log intensity, higher = more binding, comparable within an allelic series)"
GGAGCGCA,binding signal,SIX6 [1],"8.88 upbm affinity estimate (log intensity, higher = more binding, comparable within an allelic series)"
same,binding signal,SIX6 [2],"8.9 upbm affinity estimate (log intensity, higher = more binding, comparable within an allelic series)"
same,binding signal,SIX6 [3],"8.88 upbm affinity estimate (log intensity, higher = more binding, comparable within an allelic series)"
same,binding signal,SIX6 [4],"8.87 upbm affinity estimate (log intensity, higher = more binding, comparable within an allelic series)"
same,binding signal,SIX6 [5],"8.97 upbm affinity estimate (log intensity, higher = more binding, comparable within an allelic series)"
same,binding signal,SIX6 [6],"8.85 upbm affinity estimate (log intensity, higher = more binding, comparable within an allelic series)"
same,binding signal,SIX6 [8],"8.96 upbm affinity estimate (log intensity, higher = more binding, comparable within an allelic series)"
same,binding signal,SIX6 [10],"8.93 upbm affinity estimate (log intensity, higher = more binding, comparable within an allelic series)"
same,binding signal,SIX6 [11],"8.87 upbm affinity estimate (log intensity, higher = more binding, comparable within an allelic series)"
GAGGGGGC,binding signal,CRX [16],"8.07 upbm affinity estimate (log intensity, higher = more binding, comparable within an allelic series)"
same,binding signal,CRX [17],"8.05 upbm affinity estimate (log intensity, higher = more binding, comparable within an allelic series)"
same,binding signal,CRX [13],"8.14 upbm affinity estimate (log intensity, higher = more binding, comparable within an allelic series)"
ATTAATGC,binding signal,CRX [16],"11.9 upbm affinity estimate (log intensity, higher = more binding, comparable within an allelic series)"
same,binding signal,CRX [17],"11.7 upbm affinity estimate (log intensity, higher = more binding, comparable within an allelic series)"
same,binding signal,CRX [13],"11 upbm affinity estimate (log intensity, higher = more binding, comparable within an allelic series)"
GACAATTA,binding signal,NKX2-6,"11 upbm affinity estimate (log intensity, higher = more binding, comparable within an allelic series)"
CTTGCGGC,binding signal,NKX3-2 [14],"10.7 upbm affinity estimate (log intensity, higher = more binding, comparable within an allelic series)"
same,binding signal,NKX3-2 [15],"10.6 upbm affinity estimate (log intensity, higher = more binding, comparable within an allelic series)"
CCGAGCGG,binding signal,NKX2-6,"9.43 upbm affinity estimate (log intensity, higher = more binding, comparable within an allelic series)"
GCCGTCGC,binding signal,CRX [16],"8.32 upbm affinity estimate (log intensity, higher = more binding, comparable within an allelic series)"
same,binding signal,CRX [17],"8.21 upbm affinity estimate (log intensity, higher = more binding, comparable within an allelic series)"
same,binding signal,CRX [13],"8.17 upbm affinity estimate (log intensity, higher = more binding, comparable within an allelic series)"
